Laboratory results reported in PubChem BioAssay (Tox21).
Inconclusive results are not listed. Calls of active or inactive are those of the source. Unless noted, calls follow the shape of the dose curve; as a rule, active = well fitted curve in the direction sought with a large enough effect in the repeat runs; inconclusive = weak or mixed curves; inactive = no such curve, though single readings can be large; an effect the other way counts as inactive or inconclusive.

Key:
[1] = qHTS assay to identify small molecule agonists of the vitamin D receptor (VDR) signaling pathway - cell viability counter screen (AID 743224); also: series mostly up to about 63 µM; nearly all actives have a fitted effect of over 50% in size
Summary of the method: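 Compounds were pin-transferred onto VDR-bla cells plated 4 h earlier; following 16 h incubation at 37C, cell viability was quantified by CellTiter-Glo luminescence after 30 min at room temperature.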

[2] = qHTS assay to identify small molecule antagonists of the vitamin D receptor (VDR) signaling pathway - cell viability counter screen (AID 743225); also: nearly all actives have a fitted effect of over 50% in size
Summary of the method: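 Read-out: CellTiter-Glo luminescence measured 30 min after reagent addition at room temperature. Cells were VDR-bla HEK 293T exposed 16 h at 37C, 5% CO2, to compound with 3 nM final calcitriol agonist.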

[3] = qHTS assay to identify small molecule agonists of the NFkB signaling pathway (AID 1159509; active = well fitted curve in the direction sought with a large enough effect in the signal ratio in the repeat runs, not every such curve was filed as active; the % refers to the signal ratio; also: series mostly up to about 61 µM)
Summary of the method: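 Pathway activation was measured in ME-180 cells stably expressing beta-lactamase under NF-kB response element control. Substrate cleavage was read as the 460/530 nm emission shift after 5 hr compound incubation.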

[4] = qHTS assay to identify small molecule agonists of the NFkB signaling pathway - cell viability counter screen (AID 1159515; calls by dose curve; also: series mostly up to about 61 µM; nearly all actives have a fitted effect of over 55% in size)
Summary of the method: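 Parallel cytotoxicity counter screen in ME-180 cells carrying an NFkB-response-element beta-lactamase reporter, 2,000 cells/well. Compound exposure lasted 5 hr at 37 C, 5% CO2. Cell viability was quantified by CellTiter-Glo luminescence.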

[5] = qHTS assay to identify small molecule agonists of the endoplasmic reticulum stress response signaling pathway (AID 1159516; active = well fitted activation curve with a large enough effect in the signal ratio in the repeat runs, not every such curve was filed as active; the % refers to the signal ratio)
Summary of the method: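 Using a HeLa line with an ESRE-driven beta-lactamase gene, agonist activity was measured by FRET substrate fluorescence (460 and 530 nm emission) after cells were treated with compounds for 5 hr at 37 C and 5% CO2.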

[6] = qHTS assay to identify small molecule agonists of the endoplasmic reticulum stress response signaling pathway - cell viability counter screen (AID 1159517; calls by dose curve;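 also: HeLa cells carrying an ER stress response element beta-lactamase reporter; series mostly up to about 61 µM; nearly all actives have a fitted effect of over 50% in size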)
Summary of the method: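 In parallel with the ESRE reporter read, cytotoxicity was scored by CellTiter-Glo luminescence (30 min, room temperature) on HeLa ESRE-bla cells dosed for 5 hr.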

[7] = qHTS assay to identify small molecule antagonists of the retinoid-related orphan receptor gamma (ROR-gamma) signaling pathway - cell viability counter screen (AID 1159520); also: nearly all actives have a fitted effect of over 50% in size
Summary of the method: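 Tet-on ROR gamma CHO cells were given compounds for 2 hr, then doxycycline hyclate at 1 uM final, and incubated 16 hr at 37 C. Viability was measured as ATP content by CellTiter-Glo luminescence.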

[8] = target: Nuclear receptor ROR-gamma (Homo sapiens) (UniProt P51449); assay: qHTS assay to identify small molecule antagonists of the retinoid-related orphan receptor gamma (ROR-gamma) signaling pathway (AID 1159521)
Summary of the method: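 CHO Tet-on RORγ, RORE-luc reporter. Cpd 2 h pre-incubation, then dox hyclate 1 uM final, 16 h, 37 C/5% CO2. ONE-Glo luminescence; decrease = antagonist.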

[9] = qHTS assay to identify small molecule agonists of the AP-1 signaling pathway (AID 1159526; calls by dose curve)
[10] = target: Retinoic acid receptor RXR-alpha (Homo sapiens) (UniProt P19793); assay: qHTS assay to identify small molecule agonists of the RXR signaling pathway (AID 1159527; calls by dose curve; also: nearly all actives have a fitted effect of over 35% in size)
Retinoic acid receptor RXR-alpha (Homo sapiens), sequence (P19793 whole entry, looked up): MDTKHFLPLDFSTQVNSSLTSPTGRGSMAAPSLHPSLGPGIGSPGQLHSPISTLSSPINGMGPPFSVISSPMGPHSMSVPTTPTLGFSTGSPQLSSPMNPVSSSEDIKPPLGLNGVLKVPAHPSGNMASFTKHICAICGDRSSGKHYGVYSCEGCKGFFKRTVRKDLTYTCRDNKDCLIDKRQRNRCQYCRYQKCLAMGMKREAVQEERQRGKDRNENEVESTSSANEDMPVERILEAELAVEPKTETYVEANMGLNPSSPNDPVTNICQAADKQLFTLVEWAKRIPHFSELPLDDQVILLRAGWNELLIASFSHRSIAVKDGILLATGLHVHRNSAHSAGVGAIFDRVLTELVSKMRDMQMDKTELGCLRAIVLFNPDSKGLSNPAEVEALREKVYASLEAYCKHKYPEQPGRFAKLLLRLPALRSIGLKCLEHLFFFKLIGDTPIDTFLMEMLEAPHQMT
Summary of the method: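 Read-out: beta-lactamase FRET ratio (405 nm excitation, 460 and 530 nm emission) after 2 hr substrate loading at room temperature. Cells were RXR-alpha-UAS-bla HEK 293T treated with compounds for 16 hr in 2% charcoal-stripped FBS medium.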

[11] = qHTS assay to identify small molecule agonists of the RXR signaling pathway - cell viability counter screen (AID 1159529)
Summary of the method: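 HEK 293T RXRa-bla cells, 2% CS-FBS; 5 h settle; cpd 16 h 37 C, 5% CO2; CellTiter-Glo 30 min RT, luminescence. Tetraoctyl ammonium bromide as positive control.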

[12] = qHTS assay to identify small molecule antagonists of the retinoid acid receptor (RAR) signaling pathway - cell viability counter screen (AID 1159551); also: nearly all actives have a fitted effect of over 35% in size
Summary of the method: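 ATP-based viability, C3RL4 cells, 6 h at 37 C with 1 uM final retinol co-added after compound; luminescence read 30 min post CellTiter-Glo, RT.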

[13] = qHTS assay to identify small molecule antagonists of the retinoic acid receptor (RAR) signaling pathway (AID 1159552; also: nearly all actives have a fitted effect of over 50% in size)
Summary of the method: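 Cells of the C3RL4 line were seeded, incubated overnight, then dosed with compounds in DMSO followed immediately by retinol (1 uM final). Six hours later luciferase detection reagent went in; signal was measured after 30 min at RT.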

[14] = qHTS assay to identify small molecule agonists of the retinoic acid receptor (RAR) signaling pathway (AID 1159553)
Summary of the method: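 Quantitative high-throughput format: the Tox21 10K library was tested on C3RL4 RARE-luciferase cells for 6 hr at 37 C and 5% CO2, with luminescence measured after a 30 min room-temperature reagent step.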

[15] = qHTS assay to identify small molecule antagonists of the estrogen related receptor (ERR) signaling pathway from Tox21 library - cell viability counter screen (AID 1224834); also: nearly all actives have a fitted effect of over 30% in size
Summary of the method: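 Compounds in DMSO were pinned onto ERR cells that had been incubated for 6 h, and the plates were held at 37 C for 17.5 h. CellTiter-Fluor reagent was then added and fluorescence was measured after 30 min.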

[16] = target: Luciferin 4-monooxygenase (Photinus pyralis) (UniProt P08659); assay: qHTS assay to identify small molecule inhibitors of firefly luciferase (AID 1224835); also: series mostly up to about 120 µM; nearly all actives have a fitted effect of over 25% in size
Luciferin 4-monooxygenase (Photinus pyralis), sequence (P08659 whole entry, looked up): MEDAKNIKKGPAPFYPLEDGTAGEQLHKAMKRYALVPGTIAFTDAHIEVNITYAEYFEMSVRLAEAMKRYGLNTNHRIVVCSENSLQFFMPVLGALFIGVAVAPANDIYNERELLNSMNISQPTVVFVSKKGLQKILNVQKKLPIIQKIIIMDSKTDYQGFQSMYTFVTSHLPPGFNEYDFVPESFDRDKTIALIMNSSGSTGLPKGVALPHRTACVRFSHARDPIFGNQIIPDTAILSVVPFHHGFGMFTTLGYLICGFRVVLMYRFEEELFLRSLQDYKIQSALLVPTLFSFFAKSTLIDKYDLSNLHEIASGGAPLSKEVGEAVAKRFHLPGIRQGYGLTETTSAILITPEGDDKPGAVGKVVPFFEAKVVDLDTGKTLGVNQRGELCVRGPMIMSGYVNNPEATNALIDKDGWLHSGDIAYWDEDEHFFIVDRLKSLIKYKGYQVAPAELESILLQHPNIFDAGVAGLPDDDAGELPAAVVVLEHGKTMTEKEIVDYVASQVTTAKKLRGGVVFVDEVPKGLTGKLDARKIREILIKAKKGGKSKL
Summary of the method: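 Biochemical qHTS: compounds run as interplate titrations against purified firefly enzyme, with D-luciferin and ATP each at its KM concentration. Light output recorded by CCD imaging.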

[17] = qHTS assay to identify small molecule agonists of the constitutive androstane receptor (CAR) signaling pathway - cell viability counter screen (AID 1224836); also: series mostly up to about 92 µM; nearly all actives have a fitted effect of over 45% in size
Summary of the method: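 HepG2-CYP2B6-hCAR, 2500 cells/well, 4 h pre-incubation; cpd 15 conc + PK11195 0.75 uM final; 23 h, 37 C/5% CO2; CellTiter-Fluor, fluorescence.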

[18] = target: Nuclear receptor subfamily 1 group I member 3 (Homo sapiens) (UniProt Q14994); assay: qHTS assay to identify small molecule antagonists of the constitutive androstane receptor (CAR) signaling pathway (AID 1224838);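 also: HepG2 cells stably expressing hCAR with CYP2B6 luciferase reporter stimulated by CITCO; nearly all actives have a fitted effect of over 40% in size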
Nuclear receptor subfamily 1 group I member 3 (Homo sapiens), sequence (Q14994 whole entry, looked up): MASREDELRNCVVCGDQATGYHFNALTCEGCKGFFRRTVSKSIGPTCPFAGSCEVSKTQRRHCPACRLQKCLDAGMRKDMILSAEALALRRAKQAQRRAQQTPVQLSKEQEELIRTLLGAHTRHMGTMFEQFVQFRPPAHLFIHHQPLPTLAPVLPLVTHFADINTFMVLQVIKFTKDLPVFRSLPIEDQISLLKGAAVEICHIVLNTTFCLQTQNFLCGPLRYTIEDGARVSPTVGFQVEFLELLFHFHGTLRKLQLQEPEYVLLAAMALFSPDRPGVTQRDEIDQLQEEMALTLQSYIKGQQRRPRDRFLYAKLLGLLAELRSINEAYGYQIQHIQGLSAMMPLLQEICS
Summary of the method: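 Luminescence from a CYP2B6-2.2kb promoter reporter in hCAR-expressing HepG2 cells reflects CAR signaling. Cells received compounds at 15 concentrations and 50 nM CITCO (final), then incubated 24 h at 37 C/5% CO2.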

[19] = qHTS assay to identify small molecule agonists of the AP-1 signaling pathway - cell viability counter screen (AID 1159525; calls by dose curve; also: nearly all actives have a fitted effect of over 55% in size)
Summary of the method: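 Same-well cytotoxicity counter screen of the Tox21 10K library in ME-180 cells. The readout is ATP-dependent luminescence after 5 h compound treatment. Data are normalised to DMSO and tetra n-octyl ammonium bromide controls.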

[20] = qHTS assay to identify small molecule antagonists of the constitutive androstane receptor (CAR) signaling pathway - cell viability counter screen (AID 1224837); also: series mostly up to about 92 µM; nearly all actives have a fitted effect of over 45% in size
Summary of the method: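 Cells are seeded, rested 4 hr at 37 C/5% CO2, dosed with compound (15-point series) and 50 nM CITCO, incubated a further 23 hr, and then CellTiter-Fluor reagent is added before fluorescence is read. The line is HepG2 with stable hCAR and CYP2B6-2.2kb.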

Measured: Potency

O=C(CCCl)NCCc1ccccc1
inactive: [1] | [2] | [3] | [4] | [5] | [6] | [7] | [8] | [9] | [10] | [11] | [12] | [13] | [14] | [15] | [16] | [17] | [18]

CC1=C(C(=O)O)N2C(=O)[C@@H](NC(=O)[C@H](N)C3=CCC=CC3)[C@H]2SC1
inactive: [1] | [3] | [4] | [5] | [7] | [8] | [19] | [9] | [10] | [11] | [12] | [13] | [14] | [15] | [16] | [17] | [20] | [18]

CCCC(=O)OC/C=C(\C)CCC=C(C)C
inactive: [1] | [3] | [5] | [6] | [7] | [8] | [19] | [9] | [10] | [11] | [12] | [13] | [14] | [15] | [16] | [17] | [20] | [18]

CCC(=O)Oc1ccc2c(c1)CC[C@@H]1[C@@H]2CC[C@@]2(C)[C@H]1C[C@@H](OC(=O)CC)[C@@H]2OC(=O)CC
inactive: [1] | [2] | [3] | [4] | [5] | [7] | [8] | [19] | [9] | [10] | [11] | [12] | [13] | [14] | [15] | [16] | [17] | [20] | [18]

CC1CC(=O)CC(C)(C)C1 (stereo not drawn)
inactive: [1] | [2] | [3] | [4] | [5] | [6] | [7] | [9] | [10] | [11] | [12] | [13] | [14] | [15] | [16] | [17] | [20]

COS(=O)(=O)O
inactive: [1] | [2] | [3] | [4] | [5] | [7] | [8] | [9] | [10] | [11] | [12] | [13] | [14] | [15] | [16] | [17] | [20] | [18]

CC1(C)O[C@H]2CC(=O)OC[C@]23[C@H]2CC[C@@]4(C)[C@H](c5ccoc5)OC(=O)[C@H]5O[C@]54[C@]2(C)C(=O)C[C@@H]13
inactive: [1] | [2] | [3] | [4] | [5] | [7] | [8] | [19] | [9] | [10] | [11] | [12] | [13] | [14] | [15] | [16] | [20] | [18]

COc1ccc(CCO)cc1
inactive: [1] | [3] | [4] | [5] | [6] | [7] | [8] | [9] | [10] | [11] | [12] | [13] | [14] | [15] | [16] | [20] | [18]

O=C(O)[C@H](O)c1ccccc1
inactive: [1] | [2] | [3] | [4] | [5] | [7] | [8] | [9] | [10] | [11] | [12] | [13] | [14] | [15] | [16] | [17] | [20] | [18]

O=C=NCC1CCCC(CN=C=O)C1 (stereo not drawn)
inactive: [1] | [3] | [4] | [5] | [7] | [8] | [19] | [9] | [10] | [11] | [12] | [13] | [14] | [15] | [16] | [17] | [18]

CN(C)C(C)(C)CO
inactive: [1] | [2] | [3] | [4] | [5] | [7] | [8] | [19] | [9] | [10] | [11] | [12] | [13] | [14] | [15] | [16] | [17] | [20] | [18]

CNCCS(=O)(=O)O
inactive: [1] | [2] | [3] | [4] | [5] | [7] | [8] | [19] | [9] | [10] | [11] | [12] | [13] | [14] | [15] | [16] | [17] | [20] | [18]

CC(C)Nc1ccccc1
inactive: [1] | [3] | [4] | [5] | [7] | [8] | [19] | [9] | [10] | [11] | [12] | [13] | [14] | [15] | [16] | [17] | [20] | [18]

CN(C)CCN(C)CCO
inactive: [1] | [2] | [3] | [4] | [5] | [7] | [8] | [19] | [9] | [10] | [11] | [12] | [13] | [14] | [15] | [16] | [17] | [20] | [18]
